# According to the supplement of paper PMC6555819:
# Columns and labels:
# Test in all cases: PBM binding z-score (relative to random genomic background probes); higher = stronger binding; sequences stand for … in GC…GCGATTGACAGCGTAGAATGAAGG
# [1] = test system: PPARg:RXRa DBDmut IVT, anti-RXR (DBD mutation: RXRa K156A/R161A, NR concentration 270 nM, RXRa partner concentration 90 nM)
# Method in brief: (§1)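 Custom Agilent 4×180K protein-binding microarrays carried double-stranded probes. Their 34-nt variable regions held direct-repeat seeds, single-nucleotide variants, half-site ablations and random human genomic background sequences. Arrays were incubated 1 h with ligand-free nuclear receptor dimers in PBS pH 7.4, 2% milk, 0.02% Triton X-100, 1 mM DTT, 0.2 mg/mL BSA and 0.4 mg/ml salmon testes DNA. Antibodies against each partner (one per run) detected binding, and scanned fluorescence was regression-normalized. Binding z-scores use random background probes as reference.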
# [2] = test system: PPARg:RXRa IVT, anti-PPARg (NR concentration 270 nM, RXRa partner concentration 90 nM)
# Method in brief: as §1
# [3] = test system: PPARg DBDmut:RXRa IVT, anti-PPARg (DBD mutation: PPARg1 K132A/R137A, NR concentration 270 nM, RXRa partner concentration 90 nM)
# Method in brief: as §1
# [4] = test system: PPARg DBDmut IVT, anti-PPARg (DBD mutation: PPARg1 K132A/R137A, NR concentration 270 nM)
# Method in brief: as §1
# [5] = test system: PPARg homodimer (NR concentration 180 nM)
# Method in brief: as §1
# [6] = test system: PXR:RXRa (NR concentration 270 nM, RXRa partner concentration 90 nM)
# Method in brief: as §1
# [7] = test system: PXR homodimer (NR concentration 270 nM)
# Method in brief: as §1
# [8] = test system: RARa:RXR (NR concentration 270 nM, RXRa partner concentration 90 nM)
# Method in brief: as §1
# [9] = test system: RARa homodimer (NR concentration 270 nM)
# Method in brief: as §1
# [10] = test system: RARb:RXRa (NR concentration 270 nM, RXRa partner concentration 90 nM)
# Method in brief: as §1
Sequence,PBM binding z-score [1],PBM binding z-score [2],PBM binding z-score [3],PBM binding z-score [4],PBM binding z-score [5],PBM binding z-score [6],PBM binding z-score [7],PBM binding z-score [8],PBM binding z-score [9],PBM binding z-score [10]
TAGCCTAGGTCATTGGGTCAGTATAGTACGCATC,4.09,4.95,0.491,0.952,3.71,2.99,0.622,3.67,0.571,4.06
TCTTGTAGATCAAGCAGGTTAAGAAGGCCTGAGT,1.58,0.43,0.564,0.0402,0.079,0.386,0.0272,0.642,-0.212,0.128
GCTCGGAGGACAAGGTGAGAGCTTTGTCCGTAGA,-0.575,0.359,-0.51,-0.882,-0.374,-0.472,-0.908,-0.166,-1.13,1.52
CCTAGCAGGCCCATCTGGGTCACTCAAGGCTTGA,0.547,2.42,-1.01,-1.83,0.0647,0.362,-0.496,1.21,-0.257,0.978
TGAATGAGGTTATAAGAACAGGGAACGTTGCAAA,0.968,1.75,0.842,0.453,0.709,0.563,-0.0582,1.32,-0.0801,1.11
CCTTACGGGTCACTCCAGGTTATAGAATCGGAGT,2.67,3.47,1.31,0.0238,1.95,5.29,0.455,4.11,0.74,3.68
GCTACCAGGCCATTTGGGTCACTCAATGACGGGC,2.04,2.77,0.125,-0.407,-0.0143,0.976,0.553,0.919,-0.79,1.59
GCAAGTTGGTCAGTAAAAGGTCACACACCGGTCG,1.27,2.7,0.611,0.159,4.55,5.2,1.01,5.84,1.75,4.17
CATACAGGGTCAGCTAGGCCAGACTAGGGACGGC,1.3,2.37,0.631,0.373,0.901,2.01,0.149,2.36,0.259,3.94
TCAGACAGGTGAAGGTAACACAGGTACGCAGTCG,2.57,1.37,-0.146,0.0418,1.19,1.02,0.463,1.28,0.787,1.32
TCTTGTAGATCAAAGGTTAATAAAGCCGAAGCCT,2.46,3.56,0.977,1.2,1.25,1.62,0.19,2.43,1.02,1.64
ATCTCTAGGTAATACTCAGTTCAGTGAAGAACGC,2.77,1.87,1.44,1.47,1.53,1.58,2.24,0.858,2.17,0.79
CGTCCAAGGTCATCAGGTCAGTGAAAGCGACGTG,3.92,4.54,1.13,-0.42,3.58,4.88,1.66,5.46,1.46,5.43
CCTATTAGTTGACCATAAGGGCAACGGAAGCTCG,0.458,0.449,0.427,0.782,2.06,0.568,0.623,0.736,1.45,1.54
CCTACTGGGCCATTCAGAGGTCCTTGATCATATG,4.1,3.15,-0.401,0.127,-0.0171,-0.621,-0.408,-0.409,-0.479,0.0641
CCTTACGGGTCACGAGGCTATAGCACGACGAGCG,3.61,4.78,0.556,-0.248,1.81,3.26,-0.243,4.45,0.264,4.23
ATTAGCAGGCCAAGGGTCACTCAAGATTAGTCCG,0.795,3.76,0.0508,0.161,1.61,3.2,-0.179,4.06,0.0408,3.62
CGATCTAGGTCAAGGACAGTGAATCTCCGCACGC,7.91,8.16,4.56,2.13,2.28,0.815,0.057,2.01,0.269,3.87
CCTGACAGGTGAGAAGGTAACTCAGCCTCGATTA,1.12,0.913,-0.717,-0.671,0.832,-0.216,-0.0629,0.621,-0.07,0.751

Sequence,PBM binding z-score [1],PBM binding z-score [2],PBM binding z-score [3],PBM binding z-score [4],PBM binding z-score [5],PBM binding z-score [6],PBM binding z-score [7],PBM binding z-score [8],PBM binding z-score [9],PBM binding z-score [10]
CTTAGCAGGCCAATCTGGGTCACTCAAGGCTTGA,4.54,5.41,1.49,-0.595,0.867,0.661,-0.63,1.8,-0.332,1.46
GCTCGGAGGACAAGTTCAGAGCTTTGTCCGTAGA,-0.557,-0.546,-1.36,-1.47,-0.526,0.977,0.281,0.489,-1.39,1.92
CCTGCTAGGTCATGGTCAACTAATCTACAGTATG,4.88,4.48,0.715,0.58,1.66,1.82,-0.415,2.94,0.861,4.06
TCATTTAGGTAAAAGGTGAAAGTCGGTGTGGTAA,4.84,4.91,0.936,1.44,2.08,1.42,0.93,2.74,1.77,2.05
TCTAGCAGGCCAGAGGGTCACACAAGAGGTACGG,1.19,1.38,-0.514,-0.172,1.57,2.37,-0.42,3.44,0.0542,2.62
CCTGCTAGGCCAATGGTCAGCTAAAGCAGCTCGC,0.832,0.413,-1.62,-1.52,-0.65,-0.919,-0.736,-0.768,-0.677,0.755
TCTGCTAGGTCAACTATGGTCAGCTAATCTGCTA,3.77,4.24,0.825,0.277,1.55,2.47,-0.42,2.76,0.288,4.38
AGCTCTAGGTAAGACTCAGTTCAGTGAAGAACGC,2.37,0.56,-0.869,0.622,-0.0493,0.744,0.904,-0.0214,-0.00994,-0.0595
TCTTGTAGAACAAGCAGGTTAAGAAAGCCTGAGT,1.62,0.593,0.632,-0.0834,-0.0982,0.365,0.0921,0.607,-0.498,0.0626
GGAACGAGGGCATTCGAGTTGAAAGCATGGCGAT,2.58,2.01,-0.14,-0.111,0.301,3.96,1.15,1.18,-0.521,1.71
TGAATGAGCTTATAAGATCAGGGAACGTTGCAAA,-1.43,-0.528,0.471,0.179,-0.626,-0.456,-0.325,-0.125,-0.206,-1.12
CATAGCAGGCCAATCTGGGTCACTCAAGGCTTGA,4.39,5.66,-0.292,-0.125,0.261,1.03,-0.436,1.25,-0.301,1.65
CCAGACAGGTGAGAAGGTATCTCAGCCTCGATTA,0.865,0.119,-1.02,-0.0601,0.414,-0.407,0.0596,0.185,0.147,0.303
GGAACGAGGGCATTCGAGTTAATAGCATGGCGAT,3.25,2.26,-0.564,-0.5,0.00587,3.48,0.437,0.742,-0.33,1.8
CGAACGAGGGCATGAGTTGATAGCCAATGCCGAT,3.14,2.29,0.281,-0.251,0.292,0.342,-0.25,0.497,-0.133,2.01
CCAGACAGGTGAAAGGTAACTGAGTCTGGTACGC,2.15,3.28,-0.148,-0.636,1.11,0.918,-0.224,1.83,0.0845,1.28
CCGACTGGGTCAGAAAGGTTACCATACCATCCGG,3.31,3.92,0.245,-0.526,2.08,2.48,0.43,3.17,0.179,3.15
ACTATTAGTTGACACGAGGGCAACCGATAGGTTG,0.272,1.04,0.784,0.778,0.695,1.75,0.634,1.74,0.708,1.59
CCTAGCAGGCCAGGGTCACTAAAGCATTTCGCTT,0.051,0.519,-1.03,-1.22,0.403,2.21,-0.725,2.96,-0.568,2.35
